In PubChem BioAssay (NCATS):
Results filed as inconclusive are left out. A call without a number means that no potency is given here. Activity calls are given as the source filed them. Calls follow the shape of the dose curve; as a rule, active = well fitted inhibition curve with a large enough effect; inconclusive = small, poorly fitted or top-dose-only effect; inactive = flat fitted curve, though single readings scatter.

The molecules below were run against Aldehyde dehydrogenase, mitochondrial (Homo sapiens) (UniProt P05091) (assay: qHTS for Inhibitors of the Aldehyde Dehydrogenase Family (ALDH2) Primary screen (AID 2061308; also: nearly all actives have a fitted effect of over 55% in size)). Settings: ALDH2 enzyme inhibition qHTS, 1536-well; series mostly up to 56 µM.
Potency is read from the fitted curve at half-maximal effect.

Row | Compound | Potency
1 | NC(=O)C1CCN(c2nc(-c3ccc(Cl)cc3)cs2)CC1 | inactive
2 | COc1ccc([N+](=O)[O-])c(S(=O)(=O)c2ccccc2)n1 | 4.47 µM (active)
3 | O=S(=O)(Nc1ccc(O)c2ncccc12)c1ccccc1F | inactive
4 | COc1ccc(C2Nc3ccccc3C(=O)N2Cc2ccccc2)cc1COc1ccccc1OC (configuration not stated) | inactive
5 | CCOC(=O)c1ccc(O)c2ncc(N3CCC(C(=N)N)CC3)cc12 | inactive
6 | O=S1(=O)CCN(Cc2cc(NCC3CCOCC3)c3[nH]c(-c4ccccc4)cc3c2)CC1 | inactive
7 | Cc1c(Cl)cccc1NS(=O)(=O)c1cc2c(cc1F)NC(=O)CC2 | inactive
8 | Cc1ccc(S(=O)(=O)c2ccc([N+](=O)[O-])cn2)cc1 | 2 µM (active)
9 | COc1ccc(C2Nc3ccccc3C(=O)N2Cc2ccccc2)cc1COc1ccc(C)cc1 (configuration not stated) | inactive
10 | CCc1nc2c(sc3nc4c(cc32)COC(C)(C)C4)c(=O)n1Cc1ccco1 | inactive
11 | COc1cc2ncc(-c3ccccc3)nc2cc1OC | inactive
12 | COc1ccc([N+](=O)[O-])c(S(=O)(=O)c2ccc(Cl)cc2)n1 | 1.78 µM (active)
13 | O=[S+]([O-])(NCC#CCSc1nnc(-c2cccc3ccccc23)o1)c1ccc(F)cc1 | inactive
14 | Cc1cc(C)nc(NC(=S)N2CCN(c3ccc4nsnc4c3)CC2)c1 | 7.94 µM (active)
15 | CC(C)(C)OC(=O)NC1CCN(c2nc(-c3ccc(Br)cc3)cs2)CC1 | inactive
16 | c1cn2cc(-c3ccc4cn[nH]c4c3)nc(Nc3ccc(N4CCOCC4)cc3)c2n1 | inactive
17 | CC(C)(C)Nc1nc(C#N)nc(Nc2ccccc2)n1 | inactive
